# Assay results as given in PubChem BioAssay.
# Values joined by “and” are separate entries in the source; they are usually repeats but may differ in a detail not shown here. Equal values may be shown once. Active and inactive are the calls of the source. Cut-off read from the data, not from the text of the source, unless noted: active = inhibition above about 80%; inactive = the rest.
# Assays:
# [1] = target: 6-phosphogluconate dehydrogenase, decarboxylating (Homo sapiens) (UniProt P52209); experiment: 6PGD enzyme inhibitors, primary screen, biochemical, human, recombinant enzyme, NADPH absorbance (AID 1159550;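 active = at least 20% inhibition of 6-phosphogluconate dehydrogenase activity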); conditions: recombinant 6PGD, NADPH absorbance 341 nm; at 10 µM; stronger effect = higher value
# Chain of 6-phosphogluconate dehydrogenase, decarboxylating (Homo sapiens) (P52209 whole entry, looked up): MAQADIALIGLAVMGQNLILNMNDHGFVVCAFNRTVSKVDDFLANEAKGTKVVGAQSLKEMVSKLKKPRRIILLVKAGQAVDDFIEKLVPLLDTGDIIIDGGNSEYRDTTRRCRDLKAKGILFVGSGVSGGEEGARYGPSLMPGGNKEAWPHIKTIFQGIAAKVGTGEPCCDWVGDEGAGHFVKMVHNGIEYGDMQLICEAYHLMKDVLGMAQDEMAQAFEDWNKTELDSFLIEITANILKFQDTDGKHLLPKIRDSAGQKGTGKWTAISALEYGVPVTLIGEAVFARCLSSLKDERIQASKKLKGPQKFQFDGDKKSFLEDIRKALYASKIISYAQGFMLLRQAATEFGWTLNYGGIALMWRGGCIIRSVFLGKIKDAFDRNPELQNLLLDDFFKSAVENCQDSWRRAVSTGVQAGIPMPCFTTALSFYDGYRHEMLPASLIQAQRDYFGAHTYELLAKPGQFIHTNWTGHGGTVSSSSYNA
# [2] = target: NAD(+) hydrolase SARM1 (Homo sapiens) (UniProt Q6SZW1); experiment: SARM1 TIR NADase inhibitors, cell lysate, NAD-Glo luminescence (AID 1508614;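 active = compound whose remaining NAD level is above about 45 nM, limit read from the data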;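 note: higher remaining NAD means stronger inhibition of SARM1 NADase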); conditions: SAM-TIR HEK293T lysate NADase, at 1 µM, stronger effect = higher value
# Chain of NAD(+) hydrolase SARM1 (Homo sapiens) (Q6SZW1 whole entry, looked up, the tested form may be a part): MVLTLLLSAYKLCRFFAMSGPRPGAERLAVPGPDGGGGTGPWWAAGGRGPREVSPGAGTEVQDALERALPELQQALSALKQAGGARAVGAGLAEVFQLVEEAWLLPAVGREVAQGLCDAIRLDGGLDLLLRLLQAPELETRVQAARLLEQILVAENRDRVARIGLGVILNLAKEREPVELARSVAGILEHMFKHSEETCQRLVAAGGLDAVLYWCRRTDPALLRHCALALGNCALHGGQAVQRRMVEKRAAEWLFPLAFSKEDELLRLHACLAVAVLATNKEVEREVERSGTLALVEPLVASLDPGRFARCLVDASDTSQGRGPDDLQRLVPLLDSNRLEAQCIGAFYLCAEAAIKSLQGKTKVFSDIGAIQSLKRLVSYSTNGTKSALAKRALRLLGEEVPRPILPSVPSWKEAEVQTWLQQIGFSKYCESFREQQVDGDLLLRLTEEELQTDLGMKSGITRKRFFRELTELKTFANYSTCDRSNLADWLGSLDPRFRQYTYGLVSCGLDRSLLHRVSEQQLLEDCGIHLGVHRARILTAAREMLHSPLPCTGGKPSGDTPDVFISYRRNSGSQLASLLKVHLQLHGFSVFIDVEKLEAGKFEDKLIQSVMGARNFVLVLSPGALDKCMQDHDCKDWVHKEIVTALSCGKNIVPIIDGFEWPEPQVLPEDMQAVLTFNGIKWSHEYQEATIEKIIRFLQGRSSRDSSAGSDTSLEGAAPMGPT
# [3] = target: Mitogen-activated protein kinase 7 (Homo sapiens) (UniProt Q13164); experiment: ERK5 transactivation activators in reporter cells, primary screen, cell-based, HTS (AID 1508626;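 active = luciferase signal above three times the same-plate solvent-only control wells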;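 note: luciferase driven by Gal4-ERK5 fusion binding five Gal4 sites before minimal TATA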); conditions: HeLa Gal4-ERK5 transactivation, 18 h, at 5 µM, stronger effect = higher value
# Chain of Mitogen-activated protein kinase 7 (Homo sapiens) (Q13164 whole entry, looked up, the tested form may be a part): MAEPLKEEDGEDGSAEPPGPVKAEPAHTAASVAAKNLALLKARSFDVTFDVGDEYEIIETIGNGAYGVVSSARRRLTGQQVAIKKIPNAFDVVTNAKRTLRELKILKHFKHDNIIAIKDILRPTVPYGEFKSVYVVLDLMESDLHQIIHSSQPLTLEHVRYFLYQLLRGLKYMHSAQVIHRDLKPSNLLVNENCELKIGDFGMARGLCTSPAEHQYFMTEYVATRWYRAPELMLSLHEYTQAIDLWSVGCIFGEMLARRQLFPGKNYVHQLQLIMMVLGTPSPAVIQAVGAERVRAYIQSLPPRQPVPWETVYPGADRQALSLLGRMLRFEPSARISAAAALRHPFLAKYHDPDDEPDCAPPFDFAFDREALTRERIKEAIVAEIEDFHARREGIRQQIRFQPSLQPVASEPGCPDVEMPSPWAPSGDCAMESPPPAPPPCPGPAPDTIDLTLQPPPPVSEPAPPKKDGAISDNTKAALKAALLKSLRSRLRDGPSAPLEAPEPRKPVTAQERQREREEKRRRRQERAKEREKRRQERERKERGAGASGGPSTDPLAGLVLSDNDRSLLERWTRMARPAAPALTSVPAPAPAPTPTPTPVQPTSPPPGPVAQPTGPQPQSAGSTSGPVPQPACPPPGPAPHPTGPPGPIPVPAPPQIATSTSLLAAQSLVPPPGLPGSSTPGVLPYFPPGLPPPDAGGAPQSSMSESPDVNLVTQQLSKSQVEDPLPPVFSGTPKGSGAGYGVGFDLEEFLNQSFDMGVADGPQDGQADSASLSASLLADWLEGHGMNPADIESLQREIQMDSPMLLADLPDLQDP
# [4] = hESC survival regulators, cell-based (AID 493140; call rule not given here;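 note: cells exposed to compounds for four days before counting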); conditions: human embryonic stem cell survival screen; stronger effect = higher value
# [5] = liver-stage malaria parasite growth inhibition, primary screen, cell-based, HepG2, luciferase luminescence, HepG2 viability (AID 624349; in the data active = parasite load remaining mostly below about 12%, no sharp cut-off; inactive = mostly above about 10%;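 note: 100% = mean of DMSO negative control wells on the same plate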); conditions: P. berghei liver stage in HepG2, luciferase luminescence, concentration not given here; parasite load remaining: stronger effect = lower value; viability: measured here: HepG2 viability without parasites
# [6] = circadian clock period modulators, cell-based, LOPAC library, luminescence reporter (AID 2774; call rule not given here;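 note: values are relative to mean of DMSO wells on each plate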); conditions: circadian reporter cells, at 7 µM, actives lie on both sides
# [7] = sensitizers of A549 cells to miR-34 induction, primary screen, imaging, A549 dox-inducible miR-34, nuclei and caspase counts (AID 1347080;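 active = compounds whose cell count with miR-34 switched on is under 0.7 times the count with it off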); conditions: A549 miR-34 inducible, Hoechst nuclei count, 48 h
# [8] = viability rescue of complex I mutant cybrids, primary screen, cell-based, galactose medium, ATP luminescence (AID 1645843;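 active = z-score of at least 1.8 in each of two replicates, scored against plate mean and spread of sample wells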;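 note: positive z means more ATP and so rescue of galactose-driven cybrid death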); conditions: complex I mutant cybrid cells, 72 h, stronger effect = higher value
# [9] = LFS_MB_P medulloblastoma growth inhibition, cell-based, chromothripsis tumors, cisplatin or BGB combos (AID 1671449); conditions: LFS_MB_P medulloblastoma cells;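 note: cells exposed for 96 hours; 0% = vehicle DMSO and 100% = killing by high DMSO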
# [10] = HDN33 neuroblastoma growth inhibition, cell-based, chromothripsis tumors, cisplatin or BGB combos (AID 1671450); conditions: HDN33 neuroblastoma cells, stronger effect = higher value;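 note: cells exposed to compound for four days; 0% = vehicle DMSO and 100% = cell killing by high DMSO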
# [11] = ICB984 medulloblastoma cell growth inhibition, synergistic combos for chromothripsis tumors, cisplatin or BGB combos (AID 1671451; call rule not given here;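 note: cells exposed for 96 hours before readout; 0% = vehicle DMSO and 100% = killing by high DMSO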); conditions: ICB984 medulloblastoma cells, drug combinations, stronger effect = higher value
# [12] = LFS_MB_1R medulloblastoma cell growth inhibition, synergistic combos for chromothripsis tumors, cisplatin or BGB combos (AID 1671452); conditions: LFS_MB_1R medulloblastoma cells, stronger effect = higher value;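 note: cells exposed for 96 hours before readout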
# [13] = HTB85 osteosarcoma cell growth inhibition, synergistic combos for chromothripsis tumors, BGB or cisplatin IC20 combos (AID 1671453); conditions: HTB85 osteosarcoma cells, drug combinations, stronger effect = higher value;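 note: cells exposed for 96 hours before readout; 0% = vehicle DMSO and 100% = high DMSO killing control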
# [14] = CRL2098 osteosarcoma cell growth inhibition, synergistic combos for chromothripsis tumors, BGB or cisplatin IC20 combos (AID 1671454); conditions: CRL2098 osteosarcoma cells, drug combinations, stronger effect = higher value;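 note: cells exposed for 96 h before readout; 0% = vehicle DMSO and 100% = killing by high DMSO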
# [15] = HD-MB03 medulloblastoma cell growth inhibition, synergistic combos for chromothripsis tumors, BGB or cisplatin IC20 combos (AID 1671455; in the data active = inhibition above about 83%;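 note: 0% = vehicle DMSO and 100% = high DMSO as cytotoxic control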); conditions: HD-MB03 medulloblastoma cells, stronger effect = higher value
# [16] = UWB1.289 ovarian carcinoma cell growth inhibition, synergistic combos for chromothripsis tumors, BGB or cisplatin combos (AID 1671456); conditions: UWB1.289 ovarian carcinoma cells, stronger effect = higher value;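 note: cells exposed to compound for four days; 0% = vehicle DMSO and 100% = killing by high DMSO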
# [17] = LFS_MB_2R medulloblastoma cell growth inhibition, synergistic combos for chromothripsis tumors, cisplatin combos (AID 1671457); conditions: LFS_MB_2R medulloblastoma cells, stronger effect = higher value;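 note: cells exposed to compound for four days before readout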
# [18] = MDA-MB-436 breast carcinoma cell growth inhibition, synergistic combos for chromothripsis tumors, BGB or cisplatin combos (AID 1671458; call rule not given here;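 note: cells exposed for 96 hours; 0% = vehicle DMSO and 100% = killing by high DMSO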); conditions: MDA-MB-436 breast carcinoma growth inhibition, drug combinations, stronger effect = higher value
# [19] = UWB1.289_BRCA1 ovarian cancer growth, cell-based, BGB or cisplatin combinations (AID 1671459); conditions: UWB1.289 BRCA1 ovarian carcinoma, drug combinations, stronger effect = higher value
# [20] = human astrocyte viability loss, single and combined drugs, cytotoxicity control for chromothriptic childhood tumor combination screen, cell-based, BGB or cisplatin IC20 combos (AID 1671460); conditions: Human astrocytes, drug combinations, stronger effect = higher value;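 note: cells exposed to compounds for 96 hours before viability readout; 0% = vehicle and 100% = killing control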
# [21] = growth inhibition of BT084 medulloblastoma cells, cell-based, ICGC_MB145, cisplatin and BGB IC40 combos (AID 1671461); conditions: drug combinations, stronger effect = higher value;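 note: cells exposed to drugs for 96 hours; 0% = vehicle DMSO and 100% = high DMSO full killing control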
# [22] = growth inhibition of RCMB18 medulloblastoma cells, cell-based, cisplatin and BGB IC40 combos (AID 1671462); conditions: stronger effect = higher value;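 note: cells exposed to compound for four days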
# [23] = growth inhibition of CRL1545 osteosarcoma cells, cell-based, cisplatin and BGB IC20 combos (AID 1671464); conditions: stronger effect = higher value;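 note: cells exposed to compound for 96 hours before readout; 0% = vehicle DMSO and 100% = high DMSO killing control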
# [24] = stronger effect = lower value, cell number ratio, induced over uninduced
# [25] = measured here: relative caspase fold change +Dox/-Dox
# [26] = measured here: total cells with miR-34 induction, stronger effect = lower value
# [27] = measured here: total cells without miR-34 induction
# [28] = measured here: combination with BGB IC40, at 0.05 µM
# [29] = measured here: with BGB IC20 combination, at 0.5 µM
# [30] = measured here: with cisplatin IC20 combination, at 0.5 µM
# [31] = measured here: combination with cisplatin, at 0.5 µM
# [32] = measured here: combination with cisplatin, at 5 µM
compound,measurement,setting,value
CN[C@@H]1[C@H](O[C@H]2[C@H](O[C@H]3[C@H](O)[C@@H](O)[C@H](N=C(N)N)[C@@H](O)[C@@H]3N=C(N)N)O[C@@H](C)[C@]2(O)CO)O[C@@H](CO)[C@H](O)[C@H]1O,inhibition,[1],-14.8% (inactive)
same,remaining NAD,[2],10 nM (inactive)
same,luciferase signal,[3],68 AU (inactive)
CC(=O)OCC(=O)[C@@]1(O)CC[C@H]2[C@@H]3CCC4=CC(=O)CC[C@]4(C)[C@@]3(F)[C@@H](O)C[C@@]21C,survival,[4],16.7 (inactive)
same,parasite load remaining,[5],136% (inactive)
same,viability,[5],91.3%
same,inhibition,[1],-10.7% (inactive)
same,remaining NAD,[2],10 nM (inactive)
same,luciferase signal,[3],84 AU (inactive)
CO/N=C(\C(=O)N[C@@H]1C(=O)N2C(C(=O)O)=C(CSc3nc(=O)c(O)nn3C)CSC12)c1csc(N)n1 (stereo partly drawn),period change,[6],0.08 h (inactive)
same,inhibition,[1],-13.8% (inactive)
same,fold change,[7]; [24],1.02 (inactive)
same,fold change,[7]; [25],1.74
same,cell count,[7]; [26],10200
same,cell count,[7]; [27],9980
same,z-score,[8],0.175 (inactive)
NC[C@@H]1O[C@H](O[C@H]2[C@@H](O)[C@H](O[C@@H]3[C@@H](O)[C@H](N)C[C@H](N)[C@H]3O[C@H]3O[C@H](CO)[C@@H](O)[C@H](O)[C@H]3N)O[C@@H]2CO)[C@H](N)[C@@H](O)[C@@H]1O,inhibition,[1],-8.11% (inactive)
same,remaining NAD,[2],10 nM (inactive)
same,luciferase signal,[3],80 AU (inactive)
COc1cc(C2c3cc4c(cc3C(OC3OC5COC(C)OC5C(O)C3O)C3COC(=O)C23)OCO4)cc(OC)c1O (stereo not drawn),inhibition,[1],-3.12% (inactive)
same,fold change,[7]; [24],0.803 (inactive)
same,fold change,[7]; [25],1.95
same,cell count,[7]; [26],3290
same,cell count,[7]; [27],4090
same,z-score,[8],-1.39 (inactive)
same,inhibition,"[9]; at 0.5 µM, stronger effect = higher value",-32.6% (inactive) and -17.8% (inactive)
same,inhibition,"[9]; measured here: combination with BGB IC20, at 0.005 µM",-28.8% and 2.01%
same,inhibition,"[9]; measured here: combination with BGB IC40, at 0.005 µM",-24.3% and 13.4%
same,inhibition,[9]; [28],-29.9% and -0.69%
same,inhibition,"[9]; measured here: combination with cisplatin, at 0.5 µM, stronger effect = higher value",-45.5% and -45.4%
same,inhibition,"[9]; measured here: combination with cisplatin, at 5 µM, stronger effect = higher value",-34.4% and -6.98%
same,inhibition,"[10]; BGB combo, at 5 µM",47.6% and 64.8%
same,inhibition,[10]; at 0.5 µM,15.7% (inactive) and 26.2% (inactive)
same,inhibition,"[10]; cisplatin combo, at 5 µM",44.6% and 49%
same,inhibition,[10]; [29],15.9% and 28.5%
same,inhibition,[10]; [30],-1.85% and 5.29%
same,inhibition,"[10]; single agent, at 5 µM",68.9% and 70.5%
same,inhibition,"[11]; BGB IC20 combo, at 0.005 µM",-20.6% and 5.1%
same,inhibition,"[11]; BGB IC40 combo, at 0.005 µM",-32.2% and -0.661%
same,inhibition,"[11]; BGB IC40 combo, at 0.05 µM",-74.4% and -28.1%
same,inhibition,[11]; at 0.5 µM,-29.8% (inactive) and -8.32% (inactive)
same,inhibition,"[11]; cisplatin combo, at 0.05 µM",-80.7% and -31.6%
same,inhibition,"[11]; cisplatin combo, at 0.5 µM",-45.1% and -7.65%
same,inhibition,"[11]; cisplatin combo, at 5 µM",-73.3% and -20.4%
same,inhibition,"[11]; measured here: 5 uM single agent, at 5 µM",-13% and -19.7%
same,inhibition,[12]; at 0.5 µM,-24.1% (inactive) and -15.7% (inactive)
same,inhibition,[12]; [28],-34.7% and -15.9%
same,inhibition,[12]; [31],-23.9% and -48.9%
same,inhibition,[12]; [32],-59.7% and -24.4%
same,inhibition,[13]; at 0.5 µM,3.37% (inactive) and 12.3% (inactive)
same,inhibition,"[13]; measured here: with BGB IC20, at 0.5 µM",-1.07% and 17.8%
same,inhibition,"[13]; measured here: with BGB IC20, at 5 µM",84.3% and 86%
same,inhibition,"[13]; measured here: with cisplatin IC20, at 0.5 µM",-5.76% and 1.07%
same,inhibition,"[13]; measured here: with cisplatin IC20, at 5 µM",76.7% and 87%
same,inhibition,"[13]; single agent, at 5 µM",84.8% and 89.6%
same,inhibition,[14]; at 0.5 µM,-81.8% (inactive) and -42.5% (inactive)
same,inhibition,"[14]; measured here: combination with BGB at IC20, at 0.5 µM",-58% and -65.7%
same,inhibition,"[14]; measured here: combination with cisplatin at IC20, at 0.5 µM",-127% and -42.7%
same,inhibition,[15]; at 0.5 µM,58.9% (inactive) and 63.9% (inactive)
same,inhibition,"[15]; measured here: combo with BGB at IC20, at 0.5 µM",56.6% and 69.3%
same,inhibition,"[15]; measured here: combo with cisplatin at IC20, at 0.5 µM",64.2% and 61.2%
same,inhibition,[16]; at 0.5 µM,-3.51% (inactive) and 0.59% (inactive)
same,inhibition,"[16]; measured here: inhibition with BGB combination, at 0.05 µM",2.23% and -16.8%
same,inhibition,"[16]; measured here: inhibition with cisplatin combination, at 0.05 µM",-32.6% and -11.7%
same,inhibition,[17]; at 0.5 µM,-20.7% (inactive) and -2.13% (inactive)
same,inhibition,[17]; [31],-26.1% and 1.95%
same,inhibition,[17]; [32],-15.5% and -45.8%
same,inhibition,[18]; at 0.5 µM,19.1% (inactive) and 27.8% (inactive)
same,inhibition,"[18]; measured here: BGB combination, at 0.5 µM",8.19% and 23.7%
same,inhibition,"[18]; measured here: BGB combination, at 5 µM",34% and 51.6%
same,inhibition,"[18]; measured here: cisplatin combination, at 0.5 µM",17.4% and 18.9%
same,inhibition,"[18]; measured here: cisplatin combination, at 5 µM",53.5% and 66.5%
same,inhibition,"[19]; BGB combination, concentration series, at 5 µM",13% and 11.6%
same,inhibition,[19]; at 0.5 µM,-8.08% (inactive) and 2.75% (inactive)
same,inhibition,"[19]; cisplatin combination, concentration series, at 5 µM",-5.18% and 30.7%
same,inhibition,[20]; at 0.5 µM,37.7% (inactive) and 21.4% (inactive)
same,inhibition,"[20]; measured here: combo with BGB IC20, at 0.5 µM",41.3% and 27.7%
same,inhibition,"[20]; measured here: combo with cisplatin IC20, at 0.5 µM",11.1% and -19.1%
same,inhibition,[21]; at 0.5 µM,-29.6% (inactive) and -14.9% (inactive)
same,inhibition,"[21]; cisplatin combination, at 0.5 µM",-28.5% and -4.54%
same,inhibition,"[21]; cisplatin combination, at 5 µM",10.8% and 15.8%
same,inhibition,"[21]; measured here: BGB IC40 combination 0.05 uM, at 0.05 µM",35.1% and 9.21%
same,inhibition,"[21]; single agent, at 5 µM",-17.9% and 3.25%
same,inhibition,[22]; at 0.5 µM,-14.2% (inactive) and -26.4% (inactive)
same,inhibition,"[22]; cisplatin combo, at 5 µM",-20.2% and -20.5%
same,inhibition,"[22]; measured here: BGB IC40 combination, at 0.05 µM",-25.5% and -24.7%
same,inhibition,[22]; [31],-16.3% and -39.4%
same,inhibition,"[22]; single agent, at 5 µM",-18.8% and -0.235%
same,inhibition,[23]; at 0.5 µM,27.6% (inactive) and 42.6% (inactive)
same,inhibition,[23]; [29],19.9% and 59.6%
same,inhibition,[23]; [30],30.4% and 32.6%
same,inhibition,"[23]; single agent, at 0.05 µM",-27% and -16.2%
same,inhibition,"[23]; single agent, at 5 µM",72.5% and 78.1%
